Our source for the Percent Effect values is ChEMBL document CHEMBL3988442, “University of Dundee, Small-Polar-MMV Screening Library” (2021).

Common to all, as to parameters: scale not given: direction of the effect not stated beside the values
Experiment [1] concerns the target Protein translocase subunit SecA (Escherichia coli (strain K12)) (UniProt P10408). The experiment can be described thus: Assay to Identify E. coli SecA ATPase Inhibitors. It is filed as functional. The settings on record: 30 µM.
Experiment [2] addresses T1, Ubiquitin-activating enzyme e1, putative (Leishmania donovani (strain BPK282A1)) (UniProt E9BSI1).
T1 sequence (whole entry): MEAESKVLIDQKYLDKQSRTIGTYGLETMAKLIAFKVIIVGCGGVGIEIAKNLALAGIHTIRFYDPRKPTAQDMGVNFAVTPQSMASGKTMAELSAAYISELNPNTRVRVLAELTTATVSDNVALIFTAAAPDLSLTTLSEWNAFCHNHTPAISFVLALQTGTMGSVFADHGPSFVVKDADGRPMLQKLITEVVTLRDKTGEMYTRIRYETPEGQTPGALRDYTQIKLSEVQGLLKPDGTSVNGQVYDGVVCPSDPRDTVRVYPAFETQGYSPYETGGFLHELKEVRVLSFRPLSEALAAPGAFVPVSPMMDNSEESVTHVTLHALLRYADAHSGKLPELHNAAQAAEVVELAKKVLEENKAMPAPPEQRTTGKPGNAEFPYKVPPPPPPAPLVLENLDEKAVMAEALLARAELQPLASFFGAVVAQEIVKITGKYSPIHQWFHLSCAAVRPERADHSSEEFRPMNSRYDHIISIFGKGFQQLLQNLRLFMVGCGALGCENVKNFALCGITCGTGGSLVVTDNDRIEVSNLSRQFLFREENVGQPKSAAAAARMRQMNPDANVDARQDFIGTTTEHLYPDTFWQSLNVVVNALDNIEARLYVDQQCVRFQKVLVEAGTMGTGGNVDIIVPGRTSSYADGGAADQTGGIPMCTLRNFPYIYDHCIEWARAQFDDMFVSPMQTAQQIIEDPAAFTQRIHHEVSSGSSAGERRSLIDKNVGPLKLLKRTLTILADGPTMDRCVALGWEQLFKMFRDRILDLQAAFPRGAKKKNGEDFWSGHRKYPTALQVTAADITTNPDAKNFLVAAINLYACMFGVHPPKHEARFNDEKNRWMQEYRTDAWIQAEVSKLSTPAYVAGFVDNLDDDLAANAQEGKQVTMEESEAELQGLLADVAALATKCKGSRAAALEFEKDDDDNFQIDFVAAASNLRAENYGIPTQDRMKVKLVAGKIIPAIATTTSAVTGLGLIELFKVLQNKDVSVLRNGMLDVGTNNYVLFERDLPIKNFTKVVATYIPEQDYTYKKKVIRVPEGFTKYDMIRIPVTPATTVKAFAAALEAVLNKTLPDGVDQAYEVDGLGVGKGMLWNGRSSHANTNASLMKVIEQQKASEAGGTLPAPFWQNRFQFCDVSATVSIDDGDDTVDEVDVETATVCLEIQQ
Nature of the experiment: Leishmania donovani Ubiquitin Activating Enzyme (LdE1). Type of experiment: functional. Particulars: 30 µM.

Experiment [3] addresses AMP-activated protein kinase, AMPK (Homo sapiens) (UniProt P54646+O43741+P54619+Q9UGJ0+Q9Y478+Q13131+Q9UGI9). The experiment can be described thus: AMP-dependent Kinase enzyme assay. An in vitro enzyme assay that detects ADP turnover that is directly proportional to AMPK activity. This uses naive AMPK that is activated during the assay with MK-8722. Type of experiment: functional. Particulars: 30 µM.

In experiment [4] the target is Sialic acid-binding Ig-like lectin 9 (Homo sapiens) (UniProt Q9Y336). The experiment can be described thus: Hs-Siglec9 ALPHAscreen SOP 20170721. The settings on record: 10 µM. A general note: Alpha assays give light when donor and acceptor beads are brought close together.
The test system of experiment [5] is Trypanosoma cruzi. The experiment can be described thus: Trypanosoma cruzi phosphomannomutase and mannose-1-phosphate guanylyltransferase assay. The settings on record: 10 µM. It is filed as functional.
Experiment [6] addresses T2, Arginase-2, mitochondrial (Homo sapiens) (UniProt P78540).
T2 sequence (whole entry): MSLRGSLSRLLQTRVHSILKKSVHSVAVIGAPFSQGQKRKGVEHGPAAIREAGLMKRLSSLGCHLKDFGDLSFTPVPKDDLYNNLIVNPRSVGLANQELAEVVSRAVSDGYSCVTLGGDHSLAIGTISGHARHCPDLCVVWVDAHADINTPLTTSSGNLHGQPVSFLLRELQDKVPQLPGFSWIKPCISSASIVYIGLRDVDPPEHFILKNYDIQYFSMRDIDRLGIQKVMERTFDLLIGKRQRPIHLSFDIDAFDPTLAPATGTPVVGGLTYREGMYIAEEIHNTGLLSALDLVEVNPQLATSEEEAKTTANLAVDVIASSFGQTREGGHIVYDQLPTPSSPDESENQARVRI
The experiment can be described thus: in vitro enzyme assay to detect the production of urea directly proportional to the activity of Arginase II. Also: in the data most compounds retested in dose-response had high values. It is filed as functional. The settings on record: 33.3 µM.

Experiment [7] has as its target T3, Proteasome subunit beta (Trypanosoma cruzi) (UniProt O96673).
T3 sequence (whole entry): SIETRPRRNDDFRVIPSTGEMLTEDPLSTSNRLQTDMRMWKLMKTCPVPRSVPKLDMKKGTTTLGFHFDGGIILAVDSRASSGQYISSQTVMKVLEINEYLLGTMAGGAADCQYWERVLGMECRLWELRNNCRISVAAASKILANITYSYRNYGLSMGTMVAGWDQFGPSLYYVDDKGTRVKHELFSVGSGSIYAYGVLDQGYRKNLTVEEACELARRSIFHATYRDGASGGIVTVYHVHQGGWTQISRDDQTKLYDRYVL
Nature of the experiment: Trypanosoma cruzi proteasome chymotrypsin-like activity (TcProtChymo) assay. Also: in the data most compounds retested in dose-response had high values. It is filed as functional. Particulars: 9.37 µM.

The species entered for experiment [8] is Homo sapiens. The experiment can be described thus: To identify inhibition of the IFN signalling (Jak-Stat) pathway via expression of an eGFP reporter gene under the control of an IFN-stimulated response element (ISRE) containing MxA promoter. Type of experiment: functional. The settings on record: 30 µM. Background: A reporter such as luciferase makes a cellular process visible.

Experiment [9] concerns the target T4, Tyrosyl-tRNA synthetase, putative (Trypanosoma cruzi (strain CL Brener)) (UniProt Q4DSP6).
T4 sequence (whole entry): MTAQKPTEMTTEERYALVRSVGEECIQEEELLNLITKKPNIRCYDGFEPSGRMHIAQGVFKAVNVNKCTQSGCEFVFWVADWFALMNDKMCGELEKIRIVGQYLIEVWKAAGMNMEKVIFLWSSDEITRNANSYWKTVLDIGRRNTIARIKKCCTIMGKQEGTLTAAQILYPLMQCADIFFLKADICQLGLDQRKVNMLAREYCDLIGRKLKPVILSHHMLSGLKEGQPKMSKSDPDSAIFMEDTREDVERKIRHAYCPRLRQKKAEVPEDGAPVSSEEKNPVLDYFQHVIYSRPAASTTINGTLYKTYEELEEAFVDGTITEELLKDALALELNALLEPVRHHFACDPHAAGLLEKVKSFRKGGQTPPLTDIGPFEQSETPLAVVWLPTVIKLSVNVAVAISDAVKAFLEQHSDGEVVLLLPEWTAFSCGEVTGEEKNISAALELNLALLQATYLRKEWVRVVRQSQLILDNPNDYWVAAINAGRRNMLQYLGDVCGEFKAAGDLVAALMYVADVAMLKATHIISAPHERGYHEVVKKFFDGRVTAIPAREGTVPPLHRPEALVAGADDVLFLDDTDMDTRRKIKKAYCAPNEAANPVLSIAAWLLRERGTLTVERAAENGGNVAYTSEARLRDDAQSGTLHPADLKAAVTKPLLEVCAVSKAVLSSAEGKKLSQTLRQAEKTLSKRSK
The experiment can be described thus: Trypanosoma cruzi tyrosyl tRNA synthetase (TcYRS) _High Tyrosine SOP. Also: in the data most compounds retested in dose-response had high values. Type of experiment: functional. Particulars: 30 µM.

Experiment [10] addresses T4, Tyrosyl-tRNA synthetase, putative (Trypanosoma cruzi (strain CL Brener)). The experiment can be described thus: Trypanosoma cruzi tyrosyl tRNA synthetase (TcYRS) SOP. It is filed as functional. Particulars: 30 µM.
For experiment [11], the target named is Chromo domain-containing protein 1 (Saccharomyces cerevisiae (strain ATCC 204508 / S288c) (Baker's yeast)) (UniProt P32657). The experiment can be described thus: ScCHD-1 Enzyme Inhibition Assay. Also: in the data most compounds retested in dose-response had high values. Type of experiment: functional. The settings on record: 30 µM.

For some assays here: Potency and affinity values are given separately.

Chain of Protein translocase subunit SecA (Escherichia coli (strain K12)) (P10408 whole entry): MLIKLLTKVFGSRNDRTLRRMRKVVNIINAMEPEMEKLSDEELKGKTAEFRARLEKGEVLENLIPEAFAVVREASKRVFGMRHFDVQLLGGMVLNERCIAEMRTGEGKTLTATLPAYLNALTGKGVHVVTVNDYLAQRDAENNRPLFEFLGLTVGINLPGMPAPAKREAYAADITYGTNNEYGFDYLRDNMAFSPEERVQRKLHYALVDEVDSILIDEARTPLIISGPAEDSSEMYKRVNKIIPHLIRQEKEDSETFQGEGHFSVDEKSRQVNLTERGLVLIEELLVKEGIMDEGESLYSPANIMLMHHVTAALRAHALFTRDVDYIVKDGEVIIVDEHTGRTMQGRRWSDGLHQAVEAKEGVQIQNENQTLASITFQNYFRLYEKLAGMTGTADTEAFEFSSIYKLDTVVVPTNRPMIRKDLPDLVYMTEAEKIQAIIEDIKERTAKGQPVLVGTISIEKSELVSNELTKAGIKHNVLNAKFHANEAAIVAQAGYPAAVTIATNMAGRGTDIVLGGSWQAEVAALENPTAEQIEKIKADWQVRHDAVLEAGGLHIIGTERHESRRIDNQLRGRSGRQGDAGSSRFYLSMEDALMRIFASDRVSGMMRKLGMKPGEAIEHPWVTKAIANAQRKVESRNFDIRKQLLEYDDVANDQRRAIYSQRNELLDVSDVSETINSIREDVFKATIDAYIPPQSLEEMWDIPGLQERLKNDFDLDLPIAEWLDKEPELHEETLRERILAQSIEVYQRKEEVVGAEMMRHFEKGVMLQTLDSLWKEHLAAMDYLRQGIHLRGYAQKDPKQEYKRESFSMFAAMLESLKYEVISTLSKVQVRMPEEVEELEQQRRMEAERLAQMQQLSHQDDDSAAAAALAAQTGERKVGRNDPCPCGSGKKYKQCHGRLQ
Chain of Sialic acid-binding Ig-like lectin 9 (Homo sapiens) (Q9Y336 whole entry): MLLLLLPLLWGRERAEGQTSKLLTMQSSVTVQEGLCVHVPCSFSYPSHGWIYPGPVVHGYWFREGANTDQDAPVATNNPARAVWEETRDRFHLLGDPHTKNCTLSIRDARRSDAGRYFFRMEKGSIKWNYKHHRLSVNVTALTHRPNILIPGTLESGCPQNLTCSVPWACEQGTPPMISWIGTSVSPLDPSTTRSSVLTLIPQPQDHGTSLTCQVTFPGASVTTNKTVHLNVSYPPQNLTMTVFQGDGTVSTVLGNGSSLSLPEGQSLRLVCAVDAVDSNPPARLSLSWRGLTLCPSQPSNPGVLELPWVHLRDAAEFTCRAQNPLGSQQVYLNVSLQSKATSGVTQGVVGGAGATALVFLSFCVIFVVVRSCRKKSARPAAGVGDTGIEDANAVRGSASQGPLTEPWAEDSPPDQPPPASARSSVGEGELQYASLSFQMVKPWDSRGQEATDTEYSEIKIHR
Chain of Chromo domain-containing protein 1 (Saccharomyces cerevisiae (strain ATCC 204508 / S288c) (Baker's yeast)) (P32657 whole entry, the tested form may be a part): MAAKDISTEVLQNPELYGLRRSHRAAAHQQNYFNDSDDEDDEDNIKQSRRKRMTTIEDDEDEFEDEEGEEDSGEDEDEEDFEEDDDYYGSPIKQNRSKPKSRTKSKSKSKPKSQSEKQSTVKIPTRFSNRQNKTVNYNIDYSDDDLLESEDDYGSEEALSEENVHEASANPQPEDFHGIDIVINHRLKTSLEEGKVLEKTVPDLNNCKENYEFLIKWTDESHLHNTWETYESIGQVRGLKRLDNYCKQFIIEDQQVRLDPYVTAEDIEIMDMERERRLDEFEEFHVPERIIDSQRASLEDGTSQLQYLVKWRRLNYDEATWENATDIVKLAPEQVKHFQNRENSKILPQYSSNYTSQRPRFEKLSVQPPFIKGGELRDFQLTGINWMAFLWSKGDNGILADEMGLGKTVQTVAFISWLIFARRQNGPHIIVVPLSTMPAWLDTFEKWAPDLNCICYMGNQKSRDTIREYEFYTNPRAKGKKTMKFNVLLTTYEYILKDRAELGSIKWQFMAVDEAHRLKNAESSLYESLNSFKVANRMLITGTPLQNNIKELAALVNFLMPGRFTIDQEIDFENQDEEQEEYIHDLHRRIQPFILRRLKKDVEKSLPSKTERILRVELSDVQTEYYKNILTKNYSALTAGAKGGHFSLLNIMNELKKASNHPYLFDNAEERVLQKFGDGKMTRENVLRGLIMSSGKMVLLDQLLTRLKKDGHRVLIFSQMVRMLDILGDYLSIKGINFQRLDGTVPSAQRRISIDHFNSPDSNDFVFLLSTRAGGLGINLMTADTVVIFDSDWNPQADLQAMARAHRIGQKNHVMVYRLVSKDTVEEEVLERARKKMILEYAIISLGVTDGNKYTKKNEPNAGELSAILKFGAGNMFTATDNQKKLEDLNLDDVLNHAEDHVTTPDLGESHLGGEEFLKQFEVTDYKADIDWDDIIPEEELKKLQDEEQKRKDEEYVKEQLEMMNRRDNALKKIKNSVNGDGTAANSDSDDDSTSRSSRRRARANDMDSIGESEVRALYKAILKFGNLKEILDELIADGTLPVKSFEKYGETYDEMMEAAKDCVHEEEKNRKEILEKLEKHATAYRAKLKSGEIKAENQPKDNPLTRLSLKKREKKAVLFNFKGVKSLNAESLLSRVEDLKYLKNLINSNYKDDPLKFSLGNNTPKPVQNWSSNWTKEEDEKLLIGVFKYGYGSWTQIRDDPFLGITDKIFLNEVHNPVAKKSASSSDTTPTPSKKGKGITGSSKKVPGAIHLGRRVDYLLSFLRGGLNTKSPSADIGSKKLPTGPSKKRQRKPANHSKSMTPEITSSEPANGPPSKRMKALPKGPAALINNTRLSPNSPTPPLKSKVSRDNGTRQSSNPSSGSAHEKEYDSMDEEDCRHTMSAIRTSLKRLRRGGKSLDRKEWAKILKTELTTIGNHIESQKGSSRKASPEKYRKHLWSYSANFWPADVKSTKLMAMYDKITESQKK

Consider `CCn1cnnc1CNC(=O)NCC(c1cccs1)N1CCCC1` (stereo not given), for which the Percent Effect in experiment [1] is -2.72%; in experiment [2], 18.2%; in experiment [3] it was 0.236%; in [4], 9.73%; in experiment [5], 2.43%; in [6], -1.42%. The Percent Effect was 8.11% in experiment [7]; 10.8% in experiment [8]; 5.83% in [9]; 19.5% in [10]; -6.68% in experiment [11].
For `CCCn1[nH]cc/c1=N\C(=O)CN1CCn2c(nnc2C2CC2)C1`, the Percent Effect in experiment [1] was -2.72%; in experiment [2] it was 21.1%; in experiment [3], -11.3%; in experiment [4] it was -5.47%; in experiment [5], -4.13%; in experiment [6], 3.83%. For the same compound, the Percent Effect in experiment [7] was 16.5%; in experiment [8], 22.7%; in experiment [9] it was 5.39%; in [10], 9.76%; in experiment [11] it was -10.1%.
Consider `CCn1cnnc1C1CCN(C(=O)c2ccccc2OC)CC1`, for which the Percent Effect was -2.76% in experiment [1]; 7.79% in experiment [2]; 12.8% in experiment [3]; 2.75% in [4]; -4.68% in experiment [5]; -2.13% in experiment [6]. Further, the Percent Effect in experiment [7] is 6.42%; in experiment [8] it was 25.9%; in [9] it was 4.85%; in [10] it was 7.32%; in experiment [11], -3.6%.
On to `CN(C)C(=O)NC[C@H]1OC[C@@H]2CCN(Cc3ccoc3)C[C@@H]21`, for which the Percent Effect in experiment [1] was 2.83%; in experiment [2], 2.67%; in experiment [3], 24.1%; in experiment [4], -3.37%; in experiment [5] it was -5.41%; in [6], -66.8%. In addition, the Percent Effect was 8.38% in [7]; 36.1% in experiment [8]; 3.12% in [9]; 10% in [10]; -4.56% in experiment [11].
With `CCN1C[C@@H]2[C@@H](OC)CCN(S(=O)(=O)c3ccccc3)[C@@H]2C1`, the Percent Effect in experiment [1] is -1.54%; in [2] it was 16%; in experiment [3], 3.6%; in [4], -7.4%; in experiment [5], -7.48%; in experiment [6], 0.233%. Moreover, the Percent Effect in [7] is 11.4%; in experiment [8], -3.22%; in [9], 1.06%; in experiment [10] it was 6.41%; in [11] it was -5.54%.
With `O=c1nc(CNc2ccccc2)[nH]n1Cc1ccccc1`, the Percent Effect in experiment [1] was -3.5%; in experiment [2], 7.89%; in [3] it was 10.7%; in [4], 0.216%; in experiment [5], -4.58%; in experiment [6] it was -1.18%. Besides, the Percent Effect in experiment [7] was 19.5%; in [8], 3.25%; in [9], 9.57%; in experiment [10] it was 13%; in experiment [11] it was -4.75%.
`O=C(NCCN1CCOCC1)c1ccc(-n2ccc3ccccc32)s1`: the Percent Effect in experiment [1] was -2.64%; in [2] it was 10.4%; in experiment [3], 4.76%; in experiment [4], -1.07%; in [5], 1.08%; in experiment [6], -3.23%. Moreover, the Percent Effect in [7] was 8.01%; in experiment [8], 28.5%; in experiment [9], 3.17%; in experiment [10] it was 11.5%; in [11] it was -7.3%.
On to `Cc1cc(N2CCC(N(C)C(=O)c3ccccc3)CC2)nc(C)n1`, for which the Percent Effect is -2.59% in experiment [1]; 19.2% in experiment [2]; 2.37% in experiment [3]; 4.5% in [4]; 5.09% in [5]; 10.4% in experiment [6]. For the same compound, the Percent Effect in experiment [7] was 11.4%; in experiment [8] it was 29.3%; in experiment [9], 7.53%; in experiment [10], 17.5%; in experiment [11] it was -8.12%.
`O=C(c1ncccn1)N1C[C@H]2CCC[C@@]2(COCC2CCOCC2)C1`: the Percent Effect in experiment [1] was -5.07%; in [2], 10.8%; in experiment [3], 1.99%; in experiment [4], -7.31%; in [5], 6.16%; in experiment [6], -0.319%. Besides, the Percent Effect came out at 19.9% in experiment [7]; 25.2% in [8]; 6.49% in experiment [9]; 15.4% in experiment [10]; 2.35% in [11].
As for `CCc1ncc(C(=O)NCCNC(=O)Cc2ccc(F)cc2)s1`, the Percent Effect in [1] was -1.95%; in experiment [2], 8%; in experiment [3] it was -16.6%; in [4], 11.1%; in [5], 5.55%; in [6], 16.7%. Moreover, the Percent Effect was 11.3% in experiment [7]; -8.05% in experiment [8]; 7.1% in experiment [9]; 16.1% in experiment [10]; -3.11% in [11].
